# Hits are enriched below; roughly 6% of the tested compounds scored in any of these assays.
# PLK1 PBD block: blocks phosphopeptide binding to human PLK1 polo-box domain; P53350; Plk1 PBD binding of FITC phosphopeptide, fluorescence polarization; Potency, µM, usual class: inhibitors; 2.8% of 360,000 active; also: series mostly up to about 57 µM; nearly all actives have a fitted effect of over 65% in size
# VDR inh: inhibitors of human vitamin D receptor; VDR-SRC2-3 peptide fluorescence polarization, 2 h; Potency, µM, most hits filed as inhibitors; AID 504847; 0.93% of 400,000 active
# Target sequence (P11473 whole entry, looked up): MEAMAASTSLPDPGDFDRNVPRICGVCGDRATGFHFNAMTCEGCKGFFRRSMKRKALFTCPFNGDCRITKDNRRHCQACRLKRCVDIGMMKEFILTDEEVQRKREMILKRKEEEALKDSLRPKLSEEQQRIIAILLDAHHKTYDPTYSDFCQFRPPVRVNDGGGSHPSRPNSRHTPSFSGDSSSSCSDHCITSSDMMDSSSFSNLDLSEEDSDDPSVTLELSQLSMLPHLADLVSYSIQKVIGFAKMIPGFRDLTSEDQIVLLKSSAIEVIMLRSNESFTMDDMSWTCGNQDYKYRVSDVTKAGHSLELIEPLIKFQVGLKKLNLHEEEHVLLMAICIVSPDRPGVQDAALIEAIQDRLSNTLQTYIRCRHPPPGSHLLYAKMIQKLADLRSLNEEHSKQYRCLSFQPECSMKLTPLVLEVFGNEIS
#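 Signal is fluorescence polarization, reporting how far test compounds block the interaction of VDR with the SRC2-3 coregulator peptide after a 2 h room-temperature incubation.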
# Tau fibril FP: tau fibrillization inhibition (FP) | AID 1468 | Potency, µM (highest dose often 57.7 µM), hits mostly inhibitors | P10636 | 0.39% of 280,000 active | K18 P301L tau heparin fibrillization, Alexa594 FP, 6 h; also: nearly all actives have a fitted effect of over 55% in size
# Target sequence (P10636 561-689 P618L limits assumed): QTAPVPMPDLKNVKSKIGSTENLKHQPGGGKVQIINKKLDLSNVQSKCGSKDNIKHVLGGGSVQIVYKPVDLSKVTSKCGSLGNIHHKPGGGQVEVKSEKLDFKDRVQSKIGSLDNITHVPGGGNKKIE
#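 Steps: dispense K18 P301L tau (15 uM plus 0.24 uM Alexa 594 tracer, final) in pH 7 sodium acetate; add compound; add heparin (20 uM final); incubate 6 hr, 37 C; add ThT (30 uM final); after 1 hr ambient, read FP.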
# Sfp PPTase inh: Sfp phosphopantetheinyl transferase inhibition; Biochemical Sfp PPTase activity, qHTS; 3.5% of 310,000 active; Potency, µM, actives largely listed as inhibitors;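 also: the enzyme is Sfp with the accession as filed and its product quenches rhodamine fluorescence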
#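 With Hepes-Na pH 7.6 buffer containing 10 mM MgCl2, Sfp (15 nM) modified BHQ-2-YbbR (12.5 uM) using rhodamine-CoA (5 uM). Two reads 30 minutes apart at 525/598 nm yielded each well's rate.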
# Tau ThT inhib: inhibitors of human tau fibril formation, thioflavin T binding. recombinant tau K18 P301L, heparin-induced fibrillization, ThT fluorescence. 2.1% of 270,000 active. P10636. Potency, µM (top dose mostly 57.4 µM), usual class: inhibitors. AID 1460; also: nearly all actives have a fitted effect of over 55% in size
#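 Heparin-induced fibrillization of the P301L-mutant K18 repeat-domain fragment of human tau was followed by ThT binding in quantitative high-throughput format.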
# Tau fluor counter: counter-screen for tau fibril formation inhibitors. 0.93% of 280,000 active. tau K18 P301L (four-repeat tau fragment) Alexa594 fluorescence, heparin fibrillization. Potency, µM (doses to about 57.7 µM); also: nearly all actives have a fitted effect of over 55% in size
#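 Human K18 P301L tau (15 uM unlabeled plus 0.24 uM Alexa 594-labeled, final) in 100 mM sodium acetate pH 7 was mixed with compound and 20 uM heparin and incubated 6 hr at 37 C.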
# A number is an active result; – = inactive; ? = inconclusive; · = no result shown; [ ] = dose if it differs, or a comment. Calls follow the shape of the dose curve; as a rule, active = well fitted curve in the direction sought with a large enough effect; inconclusive = small, poorly fitted or top-dose-only effect, or another doubt; inactive = no such curve, though single readings can be large; an effect the other way counts as inactive or inconclusive.
SMILES,PLK1 PBD block,VDR inh,Tau fibril FP,Sfp PPTase inh,Tau ThT inhib,Tau fluor counter
Cc1ccc2nc(-c3cccc(NC(=O)c4cccc5c(Cl)cccc45)c3)oc2c1,·,–,?,·,–,–
CC(=O)c1c(C)c(C)c2n1CCn1c(C)ccc1-2,–,–,–,–,16µM,?
CN(c1cccc(F)c1)c1cc2c(c3c1ccn3C)C1CCC2O1 (stereo not drawn),–,·,·,·,·,·
Cc1nc(C2CCC3C4CCC5=CC(=O)CC[C@]5(C)C4CC[C@]23C)cs1 (stereo partly drawn),·,·,–,79µM,?,–
COc1ccc(C(=O)/C=C/c2ccc(C)cc2)c(OC(=O)c2ccc([N+](=O)[O-])cc2)c1,–,–,–,–,3.5µM,?
O=C(/C(=C/O)N=Nc1cccc(C(F)(F)F)c1)c1ccccc1,–,–,–,–,?,–
NNc1nc2ccc(Cl)cc2s1,–,–,?,–,22µM,14µM[quencher]
CCn1cc(/C=C(/C#N)S(=O)(=O)c2ccccc2)cn1,–,–,–,–,–,–
COCCN(C(=S)Nc1ccc(C)cc1C)C(C)c1cccs1 (stereo not drawn),–,–,–,–,–,–
CCOC(=O)N1CCN(C2CCCN(C(=O)c3cccc(Cl)c3)C2)CC1 (stereo not drawn),–,–,·,–,·,·
CN(C)c1nc(-c2ccoc2)nc2ccccc12,·,?,–,50.1µM,?,–
O=C1c2cccc3c(O)ccc(c23)C(=O)N1c1ccc(Cl)cc1,4.7µM,–,·,?,·,·
CCN1C=C(Cc2cccs2)C2=C(C1)C(c1cccs1)C(C#N)=C(N)O2 (stereo not drawn),–,–,–,–,22µM,–
CC(OC(=O)Cn1nnc2ccccc21)C(=O)NC1CCCC1 (stereo not drawn),–,–,·,–,·,·
O=C(Cn1c(=O)n(Cc2ccco2)c(=O)c2c3c(sc21)CCCCC3)Nc1ccccc1,–,–,?,–,?,–
CC1(C(=O)NS(=O)(=O)C2CC2)CCCN(C(=O)c2ccc3ccccc3c2)C1 (stereo not drawn),–,·,·,·,·,·
CC(C)CC(=O)Nc1cccc(-c2nc3ccccc3[nH]2)c1,27µM,?,–,–,–,–
Cc1cccc(N=N/C(=C\O)C(=O)c2ccc(Br)cc2)c1,–,–,–,–,22µM,–
O=[N+]([O-])C1=CC=C2C(=NC3(CCCCC3)N2O)C1=NCCO,–,–,–,39.8µM,–,–
CC(C)(C)c1cc(CCC(=O)NN)cc(C(C)(C)C)c1O,–,–,–,–,–,–
O=C(O)c1cc([N+](=O)[O-])cc2ccccc12,18.9µM,–,·,·,·,·
CC(C)c1ccc(S(=O)(=O)/N=C2\C=C(NS(=O)(=O)c3ccccc3)C(=O)c3ccccc32)cc1,24µM,79µM,·,–,·,·
CC1(C)S[C@@H]2[C@H](NC(=O)[C@H](N)c3ccccc3)C(=O)N2[C@H]1C(=O)OC1OC(=O)c2ccccc21 (stereo partly drawn),–,–,·,·,·,·
CC1=CC(c2ccc(Cl)cc2)n2nc(NC(=O)c3ccccc3)nc2N1 (stereo not drawn),–,–,–,–,–,–
CCC(C(=O)NCc1ccccc1OC)n1nc(C)n2c(cc3occc32)c1=O (stereo not drawn),–,–,–,–,–,–
SMILES,PLK1 PBD block,VDR inh,Tau fibril FP,Sfp PPTase inh,Tau ThT inhib,Tau fluor counter
CCOC(=O)c1[nH]c(C)c(CCC(=O)Nc2ccccc2C(=O)OC)c1C,·,–,–,·,–,–
C=CCOC(=O)C1=C(C)NC(SCC(=O)Nc2nccs2)=C(C#N)C1c1cccs1 (stereo not drawn),29.9µM,–,–,–,?,15.8µM[quencher]
O=C(/C(=C/O)N=Nc1ccccc1Cl)c1ccccc1,–,–,–,–,28µM,–
O=C(O)c1ccccc1N/N=C/c1cc(Br)cc(Br)c1O,21µM,?,–,–,14µM,?
O=C(O)CCc1ccc(-c2cccs2)n1CCC(=O)O,–,–,–,7.94µM,?,–
CCc1nc2c(OCc3ccccc3)cccn2c1N(C)C(=O)c1ccc2c(c1)OCO2,–,·,·,·,·,·
O=C(O)c1cc(-c2ccco2)nc2ccccc12,?,79µM,–,35µM,–,–
Cc1cc(/C=c2\sc3nc4ccccc4n3c2=O)c(C)n1-c1ccc(C(=O)O)cc1,21µM,–,–,–,?,–
COc1ccc2c(c1OC)CN(C)CCc1cc3c(cc1C(O)C2)OCO3 (stereo not drawn),–,–,–,–,–,–
FC(F)Oc1ccc(NC(=S)NNc2ccnc3cc(Cl)ccc23)cc1,–,35.5µM,–,–,?,?
Cc1ccc(S(=O)(=O)N2CC(O)C[C@H]2C(=O)OCC(=O)c2ccccc2)cc1 (stereo partly drawn),–,–,–,–,–,–
CCN(CC)C(=O)c1sc(NC(=O)c2ccoc2C)c(C(=O)OC)c1C,21µM,?,–,32µM,?,–
Oc1ccc2ccccc2c1C=NC1CCCCC1,?,–,?,–,25.1µM,?
CCn1c(O)c(C=Nc2ccccc2)sc1=S,–,–,–,56µM,?,?
N#C/C(=C\c1cc(Cl)c(OCc2ccc(Cl)cc2)c(Cl)c1)C(N)=O,·,·,–,–,?,–
COC(=O)Cn1cc(C(=O)C2CC2)c2ccccc21,–,–,–,–,–,–
CCc1cccc(C)c1NC(=O)C1CCN(S(=O)(=O)c2c(C)noc2/C=C/c2c(C)cc(C)cc2C)CC1,·,–,–,·,–,–
CCCC1CCC(C2=N/C(=C\c3ccc(OC)c(OC)c3)C(=O)O2)CC1 (stereo not drawn),–,–,–,–,?,–
S=C(Cc1cccnc1)N1CCOCC1,24µM,?,–,–,?,–
O=C(Nc1nnc([C@@H]2C[C@H](O)[C@@H](CO)O2)s1)Nc1ccccc1F,–,·,·,·,·,·
CCC(NC(=O)OCc1ccccc1)C(=O)Oc1ccc2ccc(=O)oc2c1 (stereo not drawn),30µM,?,·,–,·,·
CCC(=O)N1CCN(c2ccc(NC(=S)NC(=O)c3ccc(OC)c([N+](=O)[O-])c3)cc2)CC1,–,–,?,–,2.5µM,?
c1ccc(Nc2scc(-c3ccccc3)[n+]2Cc2ccco2)cc1,–,–,–,20µM,?,?
CC(C)c1ccc(NC(=O)CCC(=O)NCc2ccco2)cc1,–,–,·,–,·,·
O=C(CSc1nnc(SCc2ccccc2)s1)N/N=C/C=C/c1ccccc1[N+](=O)[O-],–,–,–,–,–,–
S=C(Nc1ccc(N2CCOCC2)cc1)Nc1ccc2nc(-c3ccco3)c(-c3ccco3)nc2c1,?,–,?,–,2.2µM,7.9µM[quencher]
CCN(CC)CCOC(=O)c1ccc(NC(=O)CCn2c(=O)oc3ccccc32)cc1,·,–,–,·,–,–
Cc1ccc(-c2csc(N3CCN(c4cc5c(cc4Cl)nc(-c4ccncc4)n5CCN4CCCCC4)CC3)n2)cc1,?,–,·,56.2µM,·,·

# Screening data (PubChem)
